This note sets out measurements from PubChem BioAssay (Tox21).

Each structure is given as a SMILES string. Unmarked numbers belong to inactive results. Records with an inconclusive call do not appear. Activity calls are given as the source filed them. Unless noted, calls come from the whole dose curve; as a rule, active = well fitted curve in the direction sought with a large enough effect in the repeat runs; inconclusive = weak or mixed curves; inactive = no such curve, though single readings can be large; an effect the other way counts as inactive or inconclusive.

For assay [1], the target named is Thyrotropin receptor (Homo sapiens) (UniProt P16473). Kind of assay: qHTS assay to identify small molecule antagonists of the thyroid stimulating hormone receptor (TSHR) signaling pathway (AID 1259385; calls by dose curve; note: nearly all actives have a fitted effect of over 20% in size). The settings on record: TSHR-HEK293 cAMP HTRF, TSH-stimulated antagonist mode; series mostly up to 92.4 µM. In outline:
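Antagonist mode: compound-treated TSHR-expressing HEK293 cells were stimulated with 1.5 ng/mL TSH (final) in presence of Ro20-1724 for 30 min at RT. HTRF cAMP detection after 1 h; each compound tested at 15 concentrations, triplicate.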
(In qHTS, concentration-response curves come from the screen itself.)

A short description of assay [2]: qHTS assay to identify small molecule agonists of the estrogen receptor alpha (ER-alpha) signaling pathway in the presence of an antagonist - cell viability counter screen (AID 1259386).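 Note: cells exposed to compounds for 22 h at 37 °C before the viability read; nearly all actives have a fitted effect of over 30% in size.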 Note: potency is the fitted concentration of half-maximal effect. To be noted: VM7Luc4E2 viability, CellTiter-Fluor fluorescence, 22 h; series mostly up to 92.4 µM. An outline of the steps:
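Using estrogen-depleted VM7Luc4E2 cells, the 15-concentration compound series was applied together with 10.0nM ICI-182,780 and incubated 22hr at 37C/5% CO2. Cell viability was then scored by CellTiter-Fluor.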

Assay [3] concerns the target Progesterone receptor (Homo sapiens) (UniProt P06401). Kind of assay: qHTS assay to identify small molecule agonists of the progesterone receptor (PR) signaling pathway (AID 1346784; calls by dose curve; note: nearly all actives have a fitted effect of over 30% in size). To be noted: PR-UAS-bla HEK293T, beta-lactamase FRET ratio, 16 h; series mostly up to 92.4 µM. In outline: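 Agonist qHTS: compounds pinned onto 3,000 PR-UAS-bla HEK 293T cells per well in charcoal-stripped serum medium, 16hr at 37C, then beta-lactamase activity measured by LiveBLAzer FRET fluorescence after 2 hours at room temperature.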

The target is the same in assay [4]. Kind of assay: qHTS assay to identify small molecule antagonists of the progesterone receptor (PR) signaling pathway (AID 1346795; active = well fitted inhibition curve with a large enough effect in the signal ratio in the repeat runs, not every such curve was filed as active; the % refers to the signal ratio). To be noted: PR-UAS-bla HEK293T, beta-lactamase FRET ratio, 16 h; series mostly up to 92.4 µM. An outline of the steps:
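Antagonist mode with agonist R5020 at 1 nM final and 16 hr incubation at 37C. Reporter was beta-lactamase driven by UAS in HEK293T (PR-UAS-bla), 2% charcoal-stripped serum; signal from LiveBLAzer FRET substrate, 2 hr at room temperature.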

Assay [5] is described as follows: qHTS assay to identify small molecule antagonists of the progesterone receptor (PR) signaling pathway - cell viability counter screen (AID 1346798). Note: nearly all actives have a fitted effect of over 50% in size. The settings on record: PR-UAS-bla HEK293T viability, CellTiter-Glo luminescence, 16 h; series mostly up to 92.4 µM. An outline of the steps: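 Cytotoxicity read as CellTiter-Glo luminescence (30 min, room temperature) in the same wells as the beta-lactamase readout. HEK293T PR-UAS-bla cells in charcoal-stripped 2% FBS received compound and R5020, then 16 h at 37C, 5% CO2.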

A short description of assay [6]: qHTS assay to identify small molecule agonists of the progesterone receptor (PR) signaling pathway - cell viability counter screen (AID 1346799; calls by dose curve; note: nearly all actives have a fitted effect of over 45% in size). To be noted: PR-UAS-bla HEK293T viability, CellTiter-Glo luminescence, 16 h; series mostly up to 92.4 µM. An outline of the steps: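 Cytotoxicity measured by CellTiter-Glo luminescence (30 min, RT) in the same wells as the PR beta-lactamase agonist read. Those HEK293T cells had 16 h compound treatment at 37 C in 2% charcoal-stripped FBS medium.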

Assay [7] is described as follows: qHTS assay to identify small molecule antagonists of the TGF-beta/Smad signaling pathway - cell viability counter screen (AID 1346824). Note: nearly all actives have a fitted effect of over 50% in size. The settings on record: SBE-bla HEK293T viability, CellTiter-Glo luminescence; series mostly up to 76.8 µM. In outline: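 Cytotoxicity counter-screen run in the same wells as the beta-lactamase Smad reporter read: CellTiter-Glo luminescence after 30 min at room temperature. HEK 293T SBE-bla cells had 5 hr compound exposure at 37 C with TGF-beta1 (0.25 ng/mL stock).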

Assay [8] is described as follows: qHTS assay to identify small molecule agonists of the TGF-beta/Smad signaling pathway - cell viability counter screen (AID 1346829). Note: top concentration of the series differs between compounds; nearly all actives have a fitted effect of over 45% in size. The settings on record: SBE-bla HEK293T viability, CellTiter-Glo luminescence, 5 h; series mostly up to 76.8 µM. In outline:
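After overnight seating at 37 C and 5% CO2, reporter cells got compounds for 5 hr and FRET substrate for 2 hr; cell viability then came from CellTiter-Glo luminescence.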

Assay [9] is described as follows: qHTS assay to identify small molecule agonists of the TGF-beta/Smad signaling pathway (AID 1346859; active = well fitted activation curve with a large enough effect in the signal ratio in the repeat runs, not every such curve was filed as active; the % refers to the signal ratio). To be noted: SBE-bla HEK293T, TGF-beta/Smad beta-lactamase reporter, 5 h; series mostly up to 76.8 µM. An outline of the steps:
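Fluorescence (ex 405 nm; em 460 and 530 nm) was read 2 h after LiveBLAzer FRET substrate at RT. The preceding compound treatment of overnight-plated SBE-bla HEK293T cells lasted 5 h at 37 C.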

The target of assay [10] is Thyrotropin-releasing hormone receptor (Homo sapiens) (UniProt P34981). Kind of assay: qHTS assay to identify small molecule antagonists of the thyrotropin-releasing hormone receptor (TRHR) signaling pathway (AID 1346877; active = well fitted inhibition curve with a large enough effect in the repeat runs, not every such curve was filed as active). To be noted: TRHR-HEK293, TRH-induced calcium fluorescence, antagonist mode; series mostly up to 51.3 µM. In outline: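 Calcium signal in dye-loaded TRHR/HEK293 cells; compounds added 5 min before TRH (1 nM final); fluorescence monitored 3 min at 1 s steps.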
Sequence of Thyrotropin-releasing hormone receptor (Homo sapiens) (P34981 whole entry, looked up): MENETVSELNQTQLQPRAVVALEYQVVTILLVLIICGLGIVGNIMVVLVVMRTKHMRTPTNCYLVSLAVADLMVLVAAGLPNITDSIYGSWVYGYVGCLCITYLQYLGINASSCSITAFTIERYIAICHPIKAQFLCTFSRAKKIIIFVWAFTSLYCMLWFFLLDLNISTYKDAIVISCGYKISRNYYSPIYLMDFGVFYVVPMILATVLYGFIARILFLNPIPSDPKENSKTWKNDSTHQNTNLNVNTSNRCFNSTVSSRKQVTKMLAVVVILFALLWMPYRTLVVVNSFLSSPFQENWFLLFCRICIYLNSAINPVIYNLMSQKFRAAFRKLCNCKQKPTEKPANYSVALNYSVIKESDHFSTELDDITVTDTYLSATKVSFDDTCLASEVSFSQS

Sequence of Thyrotropin receptor (Homo sapiens) (P16473 whole entry, looked up): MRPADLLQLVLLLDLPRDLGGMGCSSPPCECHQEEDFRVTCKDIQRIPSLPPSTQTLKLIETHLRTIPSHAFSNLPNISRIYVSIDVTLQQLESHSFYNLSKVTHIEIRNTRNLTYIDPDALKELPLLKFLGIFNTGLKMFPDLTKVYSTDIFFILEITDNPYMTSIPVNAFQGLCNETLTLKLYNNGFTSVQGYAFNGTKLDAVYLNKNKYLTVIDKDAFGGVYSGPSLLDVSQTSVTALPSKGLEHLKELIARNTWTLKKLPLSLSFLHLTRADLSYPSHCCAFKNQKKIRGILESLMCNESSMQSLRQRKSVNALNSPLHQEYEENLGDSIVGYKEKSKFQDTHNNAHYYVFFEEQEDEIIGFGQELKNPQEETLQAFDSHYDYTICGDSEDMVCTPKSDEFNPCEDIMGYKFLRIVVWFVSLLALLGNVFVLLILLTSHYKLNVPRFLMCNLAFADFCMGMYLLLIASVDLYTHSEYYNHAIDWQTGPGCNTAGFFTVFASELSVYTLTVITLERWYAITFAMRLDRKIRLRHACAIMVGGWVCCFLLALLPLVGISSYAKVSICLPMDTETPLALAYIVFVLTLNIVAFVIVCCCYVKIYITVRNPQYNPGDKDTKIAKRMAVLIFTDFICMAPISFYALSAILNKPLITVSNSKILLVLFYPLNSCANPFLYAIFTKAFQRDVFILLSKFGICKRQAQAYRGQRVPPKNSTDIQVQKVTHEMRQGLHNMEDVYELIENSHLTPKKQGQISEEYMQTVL
Sequence of Progesterone receptor (Homo sapiens) (P06401 whole entry, looked up): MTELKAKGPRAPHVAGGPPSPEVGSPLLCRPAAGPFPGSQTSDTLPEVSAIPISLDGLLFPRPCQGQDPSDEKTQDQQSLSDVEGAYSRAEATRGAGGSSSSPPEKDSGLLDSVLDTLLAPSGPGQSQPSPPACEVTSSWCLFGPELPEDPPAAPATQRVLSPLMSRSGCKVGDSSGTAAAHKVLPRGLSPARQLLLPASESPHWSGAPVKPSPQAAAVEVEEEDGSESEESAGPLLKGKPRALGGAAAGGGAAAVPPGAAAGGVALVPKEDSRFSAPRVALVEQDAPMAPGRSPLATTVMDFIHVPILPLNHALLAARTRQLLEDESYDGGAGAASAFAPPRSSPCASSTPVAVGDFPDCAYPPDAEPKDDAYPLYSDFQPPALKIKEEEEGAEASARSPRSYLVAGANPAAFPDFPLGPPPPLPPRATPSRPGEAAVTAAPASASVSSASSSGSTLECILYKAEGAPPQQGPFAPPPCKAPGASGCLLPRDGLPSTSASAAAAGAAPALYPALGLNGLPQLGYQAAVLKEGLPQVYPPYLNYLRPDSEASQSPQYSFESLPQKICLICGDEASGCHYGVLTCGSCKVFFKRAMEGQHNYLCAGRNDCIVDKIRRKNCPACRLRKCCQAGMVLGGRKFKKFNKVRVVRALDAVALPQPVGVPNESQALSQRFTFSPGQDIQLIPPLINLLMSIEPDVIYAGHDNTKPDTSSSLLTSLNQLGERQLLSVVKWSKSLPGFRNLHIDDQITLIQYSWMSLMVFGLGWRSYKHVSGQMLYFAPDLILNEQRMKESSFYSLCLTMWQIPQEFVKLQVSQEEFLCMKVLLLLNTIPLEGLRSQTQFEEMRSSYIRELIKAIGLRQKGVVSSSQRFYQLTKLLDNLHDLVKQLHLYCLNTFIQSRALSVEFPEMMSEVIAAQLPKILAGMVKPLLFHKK

With `O=c1[nH]nc(-c2ccc([N+](=O)[O-])o2)o1`, the Potency result in assay [1], in assay [3], in assay [4], in [5] and in assay [6] was “inactive” throughout. For the same compound, the Potency in assay [2] is 54.5 µM (active). For the same compound, the call in [7], in [8], in [9] and in [10] was inactive.
With `CS(C)=O`, the Potency result in [1], in assay [2], in assay [3], in assay [4], in assay [5] and in assay [6] was “inactive” in each case. The outcome in assay [7], in [8] and in [9] was inactive.
With `COC(=O)Cc1cccc2ccccc12`, the Potency entry in assay [1], in [2], in [3], in assay [4], in assay [5] and in [6] was “inactive” throughout. Besides, the compound was called inactive in [7], in [8] and in assay [9].
In the case of `O=[N+]([O-])c1ccccc1CCO`, the Potency entry in assay [1], in [2], in assay [3], in assay [4], in [5] and in assay [6] was “inactive” in each case. In addition, the call in [7], in assay [8], in assay [9] and in assay [10] was inactive.
Turning to `O=C(c1ccc(Cl)cc1)c1ccc(Cl)cc1`, the Potency result in assay [1], in [2], in assay [3], in assay [4], in [5] and in assay [6] was “inactive” each time. Further, the compound was called inactive in [7], in assay [8], in assay [9] and in assay [10].
For the compound `O=C(OC1C[C@H]2CC[C@@H](C1)[N+]21CCCC1)C(O)(c1ccccc1)c1ccccc1` (stereo partly specified), the Potency result in assay [1], in assay [2], in [3], in assay [4], in assay [5] and in [6] was “inactive” throughout. Besides, the compound was classed as inactive in assay [7], in assay [8], in assay [9] and in assay [10].
Consider `CCOC(OCC)OCC`, for which the Potency result in assay [1], in assay [2], in assay [3], in [4], in assay [5] and in assay [6] was “inactive” throughout. Also, the outcome in assay [7], in assay [8] and in [9] was inactive.
Turning to `CCCCCCCCCCCC(=O)OCC`, the Potency result in assay [1], in assay [2], in [3], in [4], in assay [5] and in assay [6] was “inactive” in each case. In addition, the outcome in [7], in assay [8] and in [9] was inactive.
As for `Clc1nc2ccccc2nc1Cl`, the Potency result in assay [1], in [2], in assay [3], in [4], in assay [5] and in assay [6] was “inactive” each time. For the same compound, the outcome in assay [7], in assay [8], in assay [9] and in assay [10] was inactive.
For the compound `OCCc1ccncc1`, the Potency result in assay [1], in assay [2], in assay [3], in assay [4], in [5] and in assay [6] was “inactive” each time. Besides, the result in assay [7], in [8], in assay [9] and in assay [10] was inactive.
For the compound `C1CCN(CN2CCCCC2)CC1`, the Potency result in [1], in assay [2], in [3], in [4], in assay [5] and in assay [6] was “inactive” each time. In addition, the compound was called inactive in assay [7], in assay [8], in [9] and in assay [10].
Turning to `Nc1ncnc2c1ncn2[C@@H]1O[C@H](CO)[C@@H](O)[C@H]1O`, the Potency result in assay [1], in assay [2], in assay [3], in assay [4], in assay [5] and in [6] was “inactive” each time. The call in [7], in assay [8], in assay [9] and in [10] was inactive.
Regarding `CC(C)(C(=O)O)c1ccc(C(O)CCCN2CCC(C(O)(c3ccccc3)c3ccccc3)CC2)cc1` (stereo unspecified), the Potency result in assay [1], in assay [2], in [3], in assay [4], in [5] and in assay [6] was “inactive” in each case. The call in assay [7], in assay [8], in assay [9] and in assay [10] was inactive.
Turning to `NC(=O)c1cc[n+](CC2=C(C(=O)[O-])N3C(=O)[C@@H](NC(=O)Cc4cccs4)[C@H]3SC2)cc1`, the Potency result in [1], in assay [2], in assay [3], in [4], in assay [5] and in assay [6] was “inactive” throughout. In addition, the compound was classed as inactive in assay [7], in assay [8] and in assay [9].
Consider `CC1(C)CC(=O)CC(C)(C)N1`, for which the Potency entry in [1], in assay [2], in assay [3], in assay [4], in [5] and in [6] was “inactive” each time. Further, the result in [7], in assay [8], in assay [9] and in [10] was inactive.
Turning to `CCCCOC(=O)C(C)Oc1ccc(Oc2ccc(C(F)(F)F)cn2)cc1` (stereo unspecified), the Potency result in [1], in [2], in assay [3], in assay [4] and in assay [5] was “inactive” each time. Moreover, the compound was classed as inactive in [8] and in assay [9].
As to `O=C(O)c1ccncc1`, the Potency result in assay [1], in [2], in assay [3], in assay [4], in assay [5] and in [6] was “inactive” in each case. Also, the compound was classed as inactive in assay [8], in assay [9] and in [10].
`CC(C)=CCCC(C)C=O` (stereo unspecified): the Potency result in assay [1], in [2], in [3], in [4] and in [5] was “inactive” each time. In addition, the call in assay [7], in assay [8] and in [9] was inactive.
Turning to `CCCCCO`, the Potency entry in assay [1], in [2], in assay [3], in assay [4], in assay [5] and in [6] was “inactive” throughout. The result in assay [8], in assay [9] and in assay [10] was inactive.
Regarding `CCCCCC1CCC(=O)O1` (stereo unspecified), the Potency entry in assay [1], in assay [2], in assay [3], in assay [4] and in [5] was “inactive” each time. In addition, the result in assay [7], in assay [8], in assay [9] and in [10] was inactive.
For `CCCCCCCCCCCCN1CCOCC1`, the Potency entry in assay [1], in assay [2], in [3], in assay [4], in assay [5] and in assay [6] was “inactive” throughout. Also, the result in [8] and in assay [9] was inactive.
Turning to `N#C[C@@H]1CC(F)(F)CN1C(=O)CNC1CC2CCC(C1)N2c1ncccn1` (stereo partly specified), the Potency result in assay [1], in assay [2], in assay [3], in assay [4], in assay [5] and in assay [6] was “inactive” each time. The call in [8] and in assay [9] was inactive.
For the compound `CC(C(=O)O)c1ccc2c(c1)Cc1cccnc1O2` (stereo unspecified), the Potency entry in assay [1], in [2], in assay [3], in assay [4], in assay [5] and in assay [6] was “inactive” in each case. Besides, the outcome in [7], in assay [8] and in assay [10] was inactive.
As for `O=C(c1ccco1)N1CCNCC1`, the Potency result in [1], in assay [2], in assay [3], in assay [4], in assay [5] and in assay [6] was “inactive” each time. In addition, the result in assay [8], in assay [9] and in assay [10] was inactive.
